Inconclusive results are not listed. Active and inactive are the calls of the source. Unless noted, calls follow the shape of the dose curve; as a rule, active = well fitted curve in the direction sought with a large enough effect; inconclusive = small, poorly fitted or top-dose-only effect, or another doubt; inactive = no such curve, though single readings can be large; an effect the other way counts as inactive or inconclusive.

The source of these data is PubChem BioAssay (NCATS).

Test [1] concerns the target Ferritin light chain (Equus caballus) (UniProt P02791). Kind of test: qHTS Validation Assay for Identification of Novel General Anesthetics (AID 2323). Also: series mostly up to about 77 µM. In a few lines: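 Normalized fluorescence response, scaled between free 1-AMA and 1-AMA/apoferritin complex, fitted to a four-parameter Hill equation for concentration-effect values. Binding mix: 10 uM horse-spleen apoferritin, 50% saturated 1-AMA in PBS; read 380/535 nm after 10 min.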

For test [2], the target named is ATP-dependent DNA helicase Q1 (Homo sapiens) (UniProt P46063). Kind of test: qHTS Validation Assay for Inhibitors of RecQ-Like Dna Helicase 1 (RECQ1) (AID 2353). The method, boiled down: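 50 nM RECQ1T1 preincubated 15 min with compound in Tris pH 8.0 buffer with MgCl2, DTT, Tween-20 and 2.5 ug/ml poly(dI-dC); started with 200 nM TAMRA/BHQ-2 forked duplex and 2 mM ATP. Unwinding read as fluorescence (525/598 nm), two reads 2 h apart.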

Test [3] can be described thus: Cytometric Cell-Based qHTS for Inhibitors of the mTORC1 Signaling Pathway in MEF (Tsc2-/-, p53-/-) Cells (AID 2660).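 Also: Tsc2 and p53 null MEFs carrying empty vector with compound for 24 h; percent of cells above a phospho-rpS6 to PI ratio cutoff in each well; series mostly up to about 38 µM.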 In a few lines:
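Cells are plated, treated with compound for 24 hrs at 37 degree Celsius, then fixed, blocked and immunostained for phospho-rpS6 Ser235/236. Propidium iodide counterstain follows. Per-well % positive cells is derived from the PI-normalized phospho-S6 signal.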

A short description of test [4]: High Content Imaging Cell-Based qHTS for Inhibitors of the mTORC1 Signaling Pathway in MEF (Tsc2-/-, p53-/-) Cells (AID 2666).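 Also: percent of cells scored positive for phospho-rpS6 Ser235/236 immunostaining by imaging.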 Also: potency is read from the fitted curve at half-maximal effect. The method, boiled down:
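Cells were plated, dosed with compound after 24 hrs, and incubated another 24 hrs at 37 degree Celsius. Fixed cells were immunostained for phospho-rpS6 Ser235/236 and counterstained, and the normalized signal was scored as % active cells against rapamycin and DMSO controls.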

Test [5] is described as follows: High Content Imaging Cell-Based qHTS for Inhibitors of the mTORC1 Signaling Pathway in MEF Cells (AID 2667). Also: potency is read from the fitted curve at half-maximal effect. The method, boiled down:
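Immunofluorescence for rpS6 phosphorylation in MEFs of Tsc2-/-, p53-/- background rescued with WT Tsc2. Compound exposure lasted 24 hrs. Inhibition was scored against rapamycin-treated control wells.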

Test [6] can be described thus: Cytometry Cell-Based qHTS for Inhibitors of the mTORC1 Signaling Pathway in MEF cells (AID 2668).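 Also: Tsc2-/- p53-/- mouse embryonic fibroblasts stably re-expressing wild-type Tsc2; percent cells positive for phospho-rpS6 Ser235/236 relative to propidium iodide stain; series mostly up to about 38 µM.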 The method, boiled down: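 In MEFs grown in DMEM + 10% FBS, a 24 hrs compound exposure preceded imaging of phospho-rpS6 Ser235/236 by laser-scanning cytometry.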
For test [7], the target named is Ubiquitin carboxyl-terminal hydrolase 2 (Homo sapiens) (UniProt O75604). Kind of test: qHTS Validation Assay for Inhibitors of Ubiquitin-specific Protease USP2a Using CHOP2 as the Reporter (AID 463106). In a few lines: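 10nM USP2 core + cpd, 30min RT; add 25nM Ub-CHOP2/25nM substrate; 60min RT; FI 485/531nm. Buffer Tris pH 8.0, CaCl2, BME, CHAPS. Norm. to NEM = 100% inhibition; time-zero read flags fluorescent artifacts.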

The target in test [8] is DNA polymerase III PolC-type (Bacillus subtilis (strain 168)) (UniProt P13267). In words: qHTS Validation Assay for the Inhibitors of DNA Replication in Gram-Positive Bacteria (AID 485295).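 Also: reconstituted holoenzyme with PolC plus beta clamp SSB and primase; PicoGreen fluorescence of double-stranded DNA made on primed circular M13 template; series mostly up to about 57 µM.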 In a few lines:
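Inhibition of DNA synthesis by the reconstituted PolC holoenzyme, monitored through PicoGreen staining of dsDNA formed from ssM13Gori, dNTPs and NTPs, with compound preincubation and room-temperature reaction.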

Test [9] addresses Tumor susceptibility gene 101 protein (Homo sapiens) (UniProt Q99816). Kind of test: qHTS Validation Assay for Iinhibitors of HIV-1 Budding by Blocking the Interaction of PTAP/TSG101 (AID 485342; calls by dose curve). The method, boiled down:
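Compound wells held the Tsg101 binding domain (10 uM) and a FITC-conjugated PTAP peptide (50 nM) in buffer at pH 7.5 containing 0.15 M NaCl and 0.01% Tween 20; polarization was recorded after 20 min, r.t.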

Test [10] can be described thus: qHTS Validation Assay to Find Inhibitors of Chronic Active B-Cell Receptor Signaling (AID 485345; active = well fitted curve in the direction sought with a large enough effect in the main read-out, with a control signal flat, not every such curve was filed as active). The method, boiled down:
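Read-out: ratio of filter-corrected green (IkappaBalpha fusion) to red (native) luciferase signal in doxycycline-induced TMD8 cells after 4 h at 37C. Titration spanned 46 uM–3 nM; Data were normalised to basal cells and 10 uM MG-132 wells.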

Test [11] has as its target Beta-2 adrenergic receptor (Homo sapiens) (UniProt P07550). Kind of test: qHTS validation assay of beta-arrestin-biased ligands of beta2-adrenergic receptor (AID 485366). In a few lines: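 Values derive from curve-fitted %Activity of a luminescent beta-arrestin recruitment reporter; compounds tested up to 46 microM on Tango cells for 18 hr at 37 degrees C, 5% CO2.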
Test [12] has as its target ATP-dependent 6-phosphofructokinase (Trypanosoma brucei brucei) (UniProt O15648). Kind of test: qHTS Validation Assay to Find Inhibitors of T. brucei phosphofructokinase (AID 485368). Conditions: outcome: dose series up to 57.5 µM. The method, boiled down: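 Enzyme reaction in triethanolamine buffer pH 8.0 with 5 mM MgCl2, 0.01% Tween20 and 0.1% BSA; PFK 1.25 nM, F6P 0.5 mM, ATP 0.1 mM, 45 min RT. ADP quantified by ADP-Glo.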

Test [13] can be described thus: Quantitative high throughput screen for delayed death inhibitors of the malarial parasite plastid, 96 hour incubation (AID 488745). Also: nearly all actives have a fitted effect of over 70% in size. Also: potency is read from the fitted curve at half-maximal effect. The method, boiled down:
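Growth of reporter-bearing P. falciparum in red cells is measured after 96 h with compound, covering two erythrocytic cycles. Luminescence from the integrated luciferase serves as the growth signal.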

Test [14] in a line: Quantitative high throughput screen for delayed death inhibitors of the malarial parasite plastid, 48 hour incubation (AID 488752). Also: nearly all actives have a fitted effect of over 65% in size. Also: potency is read from the fitted curve at half-maximal effect. The method, boiled down:
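One parasite generation (48 h, 37 C, 5% CO2) of luciferase-reporter P. falciparum in erythrocytes is run with test compound; decreased luminescence indicates inhibited growth.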

The target in test [15] is Thioredoxin reductase 1, cytoplasmic (Rattus norvegicus) (UniProt O89049). In words: qHTS Assay for Substrates of Mammalian Selenoprotein Thioredoxin Reductase 1 (TrxR1) (AID 488772).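 Also: NADPH fluorescence in the first read after selenite addition and not the 8 min delta; series mostly up to about 57 µM; a drop in NADPH fluorescence below the no-compound background marks a TrxR1 substrate.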 The method, boiled down: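 Quantitative HTS in Tris-HCl buffer at pH 7.5 with EDTA and Tween-20, using rat TrxR1, 400 uM NADPH and 400 uM selenite (final). A fall in initial NADPH fluorescence relative to background marked substrate behaviour.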

The nature of test [16]: Validation screen for small molecules that induce DNA re-replication in MCF 10A normal breast cells (AID 463097). Also: nearly all actives have a fitted effect of over 60% in size. The method, boiled down:
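Following 48 hr compound incubation (37 C, 5% CO2), MCF 10A cells receive Hoechst for 40 min at 37 C. Nuclei are then scanned (excitation 405 nm, emission 500-530 nm) for total fluorescence intensity.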

For test [17], the target named is RecQ-like DNA helicase BLM (Homo sapiens) (UniProt P54132). Kind of test: qHTS Validation Assay for Inhibitors of Bloom's syndrome helicase (BLM) (AID 2364). In a few lines: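 Forked 20-bp duplex substrate (200 nM, TAMRA/BHQ-2) plus 2 mM ATP added after 15 min compound preincubation with 50 nM enzyme, pH 8.0, poly(dI-dC) 2.5 ug/ml. Strand separation followed by fluorescence (525/598 nm) over 2 h, normalized to enzyme-free and DMSO controls.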

Chain of ATP-dependent DNA helicase Q1 (Homo sapiens) (P46063 whole entry, looked up): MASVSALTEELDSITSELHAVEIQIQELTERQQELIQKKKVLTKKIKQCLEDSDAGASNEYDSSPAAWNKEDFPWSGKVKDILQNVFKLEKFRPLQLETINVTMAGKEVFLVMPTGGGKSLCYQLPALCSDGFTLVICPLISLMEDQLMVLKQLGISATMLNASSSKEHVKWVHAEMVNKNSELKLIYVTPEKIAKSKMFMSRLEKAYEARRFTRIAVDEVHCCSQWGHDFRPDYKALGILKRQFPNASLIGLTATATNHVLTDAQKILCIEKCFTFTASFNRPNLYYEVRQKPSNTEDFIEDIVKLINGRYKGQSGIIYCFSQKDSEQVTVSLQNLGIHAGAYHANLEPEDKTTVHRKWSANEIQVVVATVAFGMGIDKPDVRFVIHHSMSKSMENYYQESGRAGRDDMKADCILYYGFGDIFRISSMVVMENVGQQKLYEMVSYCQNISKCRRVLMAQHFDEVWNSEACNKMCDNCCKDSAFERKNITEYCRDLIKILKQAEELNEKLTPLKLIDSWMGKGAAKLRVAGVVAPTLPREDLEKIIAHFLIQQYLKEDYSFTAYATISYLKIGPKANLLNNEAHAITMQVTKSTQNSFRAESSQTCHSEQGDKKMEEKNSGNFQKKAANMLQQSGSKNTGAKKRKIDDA
Chain of ATP-dependent 6-phosphofructokinase (Trypanosoma brucei brucei) (O15648 whole entry, looked up): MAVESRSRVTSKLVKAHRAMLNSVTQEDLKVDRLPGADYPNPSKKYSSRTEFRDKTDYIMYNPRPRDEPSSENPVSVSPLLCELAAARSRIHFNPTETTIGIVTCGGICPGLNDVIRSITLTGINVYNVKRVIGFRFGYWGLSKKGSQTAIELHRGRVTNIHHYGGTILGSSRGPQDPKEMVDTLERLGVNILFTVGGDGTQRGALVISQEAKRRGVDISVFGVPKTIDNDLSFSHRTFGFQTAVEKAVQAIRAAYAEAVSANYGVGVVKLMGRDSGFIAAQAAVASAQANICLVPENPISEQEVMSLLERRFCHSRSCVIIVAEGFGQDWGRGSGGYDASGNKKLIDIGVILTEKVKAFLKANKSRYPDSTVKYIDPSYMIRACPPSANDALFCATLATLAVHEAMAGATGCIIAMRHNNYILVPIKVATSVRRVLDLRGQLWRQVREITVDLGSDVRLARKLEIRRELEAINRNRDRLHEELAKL
Chain of Beta-2 adrenergic receptor (Homo sapiens) (P07550 whole entry, looked up): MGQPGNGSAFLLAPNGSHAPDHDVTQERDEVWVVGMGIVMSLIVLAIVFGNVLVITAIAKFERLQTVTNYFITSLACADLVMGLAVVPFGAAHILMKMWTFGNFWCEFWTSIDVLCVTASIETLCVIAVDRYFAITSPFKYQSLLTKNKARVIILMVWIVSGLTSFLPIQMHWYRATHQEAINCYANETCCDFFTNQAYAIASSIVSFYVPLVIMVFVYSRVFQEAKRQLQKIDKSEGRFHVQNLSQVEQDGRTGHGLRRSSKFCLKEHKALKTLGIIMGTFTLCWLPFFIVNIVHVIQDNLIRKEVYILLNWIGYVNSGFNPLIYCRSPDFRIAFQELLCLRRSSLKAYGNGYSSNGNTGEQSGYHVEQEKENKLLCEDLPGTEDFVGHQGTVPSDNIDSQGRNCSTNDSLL
Chain of Ferritin light chain (Equus caballus) (P02791 2-175 limits assumed): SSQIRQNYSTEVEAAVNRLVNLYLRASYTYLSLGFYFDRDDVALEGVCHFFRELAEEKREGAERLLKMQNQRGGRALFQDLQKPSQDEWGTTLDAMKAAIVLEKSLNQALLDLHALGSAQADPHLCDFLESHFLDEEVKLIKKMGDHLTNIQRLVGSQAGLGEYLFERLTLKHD
Chain of Thioredoxin reductase 1, cytoplasmic (Rattus norvegicus) (O89049 whole entry, looked up): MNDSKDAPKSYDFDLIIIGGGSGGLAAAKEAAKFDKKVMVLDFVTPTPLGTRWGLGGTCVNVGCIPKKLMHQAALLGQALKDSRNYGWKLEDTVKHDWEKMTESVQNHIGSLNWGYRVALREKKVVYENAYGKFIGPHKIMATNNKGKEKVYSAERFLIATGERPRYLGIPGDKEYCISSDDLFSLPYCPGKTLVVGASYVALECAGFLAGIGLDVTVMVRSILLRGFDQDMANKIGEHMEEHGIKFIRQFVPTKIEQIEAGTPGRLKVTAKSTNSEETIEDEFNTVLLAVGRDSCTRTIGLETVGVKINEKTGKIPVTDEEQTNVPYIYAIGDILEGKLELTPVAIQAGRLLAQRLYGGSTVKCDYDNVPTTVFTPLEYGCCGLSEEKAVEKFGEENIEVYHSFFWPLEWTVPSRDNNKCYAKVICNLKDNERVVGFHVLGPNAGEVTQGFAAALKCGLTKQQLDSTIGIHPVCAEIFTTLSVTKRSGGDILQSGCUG
Chain of Ubiquitin carboxyl-terminal hydrolase 2 (Homo sapiens) (O75604 whole entry, looked up): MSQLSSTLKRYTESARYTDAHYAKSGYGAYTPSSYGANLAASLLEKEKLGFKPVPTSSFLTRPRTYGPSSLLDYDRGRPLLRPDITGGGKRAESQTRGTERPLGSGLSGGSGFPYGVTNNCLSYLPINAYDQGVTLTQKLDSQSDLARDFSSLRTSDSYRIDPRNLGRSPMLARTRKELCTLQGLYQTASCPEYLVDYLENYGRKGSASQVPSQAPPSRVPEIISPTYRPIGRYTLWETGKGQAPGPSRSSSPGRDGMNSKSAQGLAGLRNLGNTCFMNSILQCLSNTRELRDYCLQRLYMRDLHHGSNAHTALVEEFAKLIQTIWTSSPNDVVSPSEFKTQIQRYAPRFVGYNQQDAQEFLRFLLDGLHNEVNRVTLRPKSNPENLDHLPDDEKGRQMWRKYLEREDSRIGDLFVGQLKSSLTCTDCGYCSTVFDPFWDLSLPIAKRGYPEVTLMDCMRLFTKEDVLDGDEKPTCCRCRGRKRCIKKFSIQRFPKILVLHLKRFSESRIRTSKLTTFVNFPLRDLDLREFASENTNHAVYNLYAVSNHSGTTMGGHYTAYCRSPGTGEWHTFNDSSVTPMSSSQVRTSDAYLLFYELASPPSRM
Chain of Tumor susceptibility gene 101 protein (Homo sapiens) (Q99816 whole entry, looked up, the tested form may be a part): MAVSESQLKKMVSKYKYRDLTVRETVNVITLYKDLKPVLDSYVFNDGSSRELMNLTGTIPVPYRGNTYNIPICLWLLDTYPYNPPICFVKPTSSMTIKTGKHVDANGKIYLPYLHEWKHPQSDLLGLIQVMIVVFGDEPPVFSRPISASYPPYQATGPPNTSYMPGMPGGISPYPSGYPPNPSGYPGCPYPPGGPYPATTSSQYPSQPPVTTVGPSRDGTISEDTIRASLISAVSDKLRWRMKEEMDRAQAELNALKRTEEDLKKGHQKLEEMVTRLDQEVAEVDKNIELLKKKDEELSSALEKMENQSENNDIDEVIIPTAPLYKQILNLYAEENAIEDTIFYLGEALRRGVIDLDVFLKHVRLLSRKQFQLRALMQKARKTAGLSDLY
Chain of DNA polymerase III PolC-type (Bacillus subtilis (strain 168)) (P13267 whole entry, looked up): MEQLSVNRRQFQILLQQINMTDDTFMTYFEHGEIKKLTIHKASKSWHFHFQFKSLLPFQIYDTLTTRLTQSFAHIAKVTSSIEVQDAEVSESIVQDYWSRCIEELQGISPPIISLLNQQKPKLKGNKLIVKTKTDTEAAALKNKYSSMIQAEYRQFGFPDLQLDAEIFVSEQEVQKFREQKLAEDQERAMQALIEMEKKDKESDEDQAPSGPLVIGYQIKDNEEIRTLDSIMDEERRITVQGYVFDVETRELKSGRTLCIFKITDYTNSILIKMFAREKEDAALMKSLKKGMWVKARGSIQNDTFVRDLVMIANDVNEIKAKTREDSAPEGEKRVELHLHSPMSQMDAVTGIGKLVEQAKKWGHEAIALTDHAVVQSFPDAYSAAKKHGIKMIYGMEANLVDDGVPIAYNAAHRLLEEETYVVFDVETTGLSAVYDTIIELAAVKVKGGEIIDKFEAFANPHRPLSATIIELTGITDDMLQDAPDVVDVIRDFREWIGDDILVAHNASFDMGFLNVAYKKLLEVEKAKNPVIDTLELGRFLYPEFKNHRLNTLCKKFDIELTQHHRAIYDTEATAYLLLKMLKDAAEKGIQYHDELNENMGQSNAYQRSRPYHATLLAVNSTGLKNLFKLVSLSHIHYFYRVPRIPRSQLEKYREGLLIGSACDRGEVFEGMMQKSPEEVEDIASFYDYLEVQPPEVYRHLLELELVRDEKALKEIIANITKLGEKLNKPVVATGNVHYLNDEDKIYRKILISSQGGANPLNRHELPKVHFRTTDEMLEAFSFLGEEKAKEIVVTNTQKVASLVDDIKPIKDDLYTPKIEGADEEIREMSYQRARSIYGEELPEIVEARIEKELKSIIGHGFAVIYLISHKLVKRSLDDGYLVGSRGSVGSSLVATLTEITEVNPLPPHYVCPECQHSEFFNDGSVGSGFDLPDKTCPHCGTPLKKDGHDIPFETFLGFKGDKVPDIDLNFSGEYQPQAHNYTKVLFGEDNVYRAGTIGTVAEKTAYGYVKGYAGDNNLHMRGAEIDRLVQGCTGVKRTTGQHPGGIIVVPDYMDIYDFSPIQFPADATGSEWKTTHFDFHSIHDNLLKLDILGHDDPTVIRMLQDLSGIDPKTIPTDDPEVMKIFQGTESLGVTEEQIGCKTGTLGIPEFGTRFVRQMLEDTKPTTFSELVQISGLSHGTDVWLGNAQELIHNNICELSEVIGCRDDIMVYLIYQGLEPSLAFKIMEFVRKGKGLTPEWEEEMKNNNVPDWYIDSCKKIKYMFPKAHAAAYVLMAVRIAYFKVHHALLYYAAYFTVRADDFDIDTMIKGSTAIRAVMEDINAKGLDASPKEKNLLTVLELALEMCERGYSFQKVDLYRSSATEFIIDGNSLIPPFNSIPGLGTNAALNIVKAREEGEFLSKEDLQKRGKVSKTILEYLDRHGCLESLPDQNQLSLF

Consider `Cc1ccc(/C(=C\CN2CCCC2)c2ccccn2)cc1`, for which the compound was called inactive in test [1], in test [3], in [7], in test [9], in test [11] and in [12]. The call in [15] was inactive. For the same compound, the Potency result in test [2], in test [4], in test [5], in test [6], in test [8] and in test [10] was “inactive” in each case. For the same compound, the Potency result in test [13] and in [14] was “inactive” throughout.
Turning to `CN(C(=O)CCCOc1ccc2[nH]c(=O)ccc2c1)C1CCCCC1`, the outcome in test [1], in test [3], in test [7], in test [9], in [11] and in test [12] was inactive. Besides, in [15], the outcome was inactive. In addition, the Potency result in [2], in [4], in [5], in test [6], in test [16] and in test [8] was “inactive” throughout. In addition, in test [14], the Potency result was “inactive”.
Regarding `CN1C(=O)CC[C@H]1c1cccnc1`, the result in test [3], in test [7], in test [9], in [11], in test [12] and in [15] was inactive. Further, the Potency result in test [4], in [5], in [6], in [8] and in [10] was “inactive” throughout.
Consider `CCCCCCCC/C=C\CCCCCCCC(=O)NCc1ccc(O)c(OC)c1`, for which the outcome in test [3], in test [7], in test [9], in [11] and in test [12] was inactive. For the same compound, the Potency result in test [4], in test [8] and in [10] was “inactive” in each case.
As to `CN(C)[C@@H]1C(=O)C(C(N)=O)=C(O)[C@@]2(O)C(=O)C3=C(O)c4c(O)ccc(Cl)c4[C@@H](O)[C@H]3C[C@@H]12`, the call in [3], in test [7], in test [9], in test [11] and in [15] was inactive. Further, the Potency entry in test [4], in [5], in [6], in test [8] and in test [10] was “inactive” in each case.
On to `CC(C)(C)c1ccc(C(=O)CCCN2CCC(OC(c3ccccc3)c3ccccc3)CC2)cc1`, for which the Potency in [4] was 20.7 µM (active); in test [5], 4.65 µM (active). The result in test [7], in [9], in [11], in test [12] and in [15] was inactive. The Potency entry in test [8] and in test [10] was “inactive” each time.
On to `COC(=O)C1=C(C)NC(C)=C(C(=O)OCCN(C)Cc2ccccc2)C1c1cccc([N+](=O)[O-])c1` (stereo not drawn), for which the Potency in test [5] was 18.5 µM (active); in test [13], 3.29 µM (active); in test [14], 2.94 µM (active). Moreover, the result in [7], in [9], in [11], in test [12] and in [15] was inactive. For the same compound, the Potency entry in [8] was “inactive”.
With `COc1ccc2c(c1OC)C(=O)O[C@@H]2[C@H]1c2c(cc3c(c2OC)OCO3)CCN1C`, the result in test [3], in [7], in [9], in test [11], in test [12] and in [15] was inactive. Moreover, the Potency result in test [4], in test [5], in [6], in test [8] and in test [10] was “inactive” in each case.
For the compound `C[N+](C)(C)CCCCCCCCCC[N+](C)(C)C`, the Potency entry in [2], in [17], in test [4], in test [5], in test [6] and in [16] was “inactive” each time. For the same compound, the Potency result in test [10] was “inactive”. Further, the outcome in test [3], in test [7], in test [9], in test [11], in [12] and in test [15] was inactive. Further, the Potency was 0.329 µM (active) in test [13] and 1.04 µM (active) in test [14].
For the compound `NC(=O)c1cn(Cc2c(F)cccc2F)nn1`, the result in test [3], in [7], in test [9], in [11] and in test [15] was inactive. The Potency result in test [4], in [5], in [6], in test [8] and in [10] was “inactive” each time.
For `CN(C)C/C=C(/c1ccc(Br)cc1)c1cccnc1`, the compound was classed as inactive in test [1], in [3], in test [7], in test [9], in test [11] and in test [12]. Further, the call in test [15] was inactive. For the same compound, the Potency entry in test [17], in [4], in test [5], in test [6], in test [16] and in test [8] was “inactive” in each case. In addition, in test [10], the Potency result was “inactive”. Moreover, the Potency in [14] was 13.1 µM (active).
Regarding `CC(N=C(NC#N)Nc1ccncc1)C(C)(C)C` (stereo not drawn), the result in test [1], in test [3], in test [7], in test [9], in test [11] and in [12] was inactive. Also, in [15], the outcome was inactive. For the same compound, the Potency entry in test [2], in test [4], in [5], in test [6], in [16] and in test [8] was “inactive” each time. The Potency result in [10], in test [13] and in test [14] was “inactive” throughout.
